Records with an inconclusive call do not appear. Entries that show only a call come without a potency. Calls of active or inactive are those of the source. The call rests on the fitted dose curve.
Assay: S16 Schwann cell PMP22 intronic element beta-lactamase assay (AID 624044); further: nearly all actives have a fitted effect of over 15% in size
Conditions: S16 rat Schwann cells, PMP22 element beta-lactamase FRET, 24 h; ratio activity, negative = inhibition: at 38.3 µM (top of the series)
Excerpt: Description: Charcot-Marie-Tooth-Association [CMTA] National Center for Advancing Translational Sciences [NCATS] Charcot-Marie-Tooth (CMT) disease was first characterized by Jean-Martin Charcot and Pierre Marie in France and, independently, by Howard Henry Tooth in England in 1886. CMT is one of the most common inherited neurological diseases, affecting approximately 1 in 2,500 Americans. […] The most prevalent type of CMT is known as CMT1A and caused by a duplication of the PMP22 gene which leads to over-expression of this protein. PMP22 is a glycosylated intrinsic membrane protein accounting for 2-5% of the myelin protein content, and its over-expression results in demyelination and subsequently axonal loss. A pair of cellular transcription-based assays was developed in the S16 rat Schwann cell lines (Hai, M., et al., 2002) stably transfected with orthogonal reporters - firefly luciferase (Fluc) and beta-lactamase (beta-Lac) - whose expression is driven by an intronic regulatory element of the PMP22 gene (Jones, E.A., et al., 2011) to recapitulate endogenous expression of PMP22. The current assay employs Blac as a reporter of PMP22 expression. A comprehensive library of approved drugs, the NCGC Pharmaceutical Collection (Huang, R., et al., 2011), was screened in the cross-validating platform of the orthogonal reporter assays to identify drug modulators inhibitory towards PMP22 expression. A set of counter-screens was devised to address non-specific activity of the library. An ATP-dependent CellTiter-Glo assay (developed by Promega Corp) was utilized to control cell viability. In addition, biochemical Fluc enzyme assay was performed to assess direct inhibition of the Fluc enzymatic activity. References Hai, M., Muja, N., DeVries, G.H., Quarles, R.H. and Patel, P.I. Comparative analysis of Schwann cell lines as model systems for myelin gene transcription studies. J Neurosci Res, 2002. 69(4): pp 497-508 Huang, R., Southall, N., Wang, Y., Yasgar A., Shinn P., Jadhav, A. , Nguyen, D.-T. and Austin, C.P., The NCGC pharmaceutical collection: a comprehensive resource of clinically approved drugs enabling repurposing and chemical genomics. Sci Transl Med, 2011. 3(80): p. 80ps16.
S16 Schwann cell PMP22 intronic element beta-lactamase assay The beta-Lac-expressing S16 cells were seeded in black clear-bottom 1536 well plates at between 500-750 cells/6uL in DMEM medium containing 10% FBS, w/o phenol red. After overnight incubation at 37 degree Celsius/5% C02, 23 nL of compounds or DMSO were delivered to each well using a pin tool, followed by 24h-incubation at 37 degree Celsius/5% C02. Then one microl of LiveBLAzer FRET B/G detection mix (Invitrogen) was added to each well. An EnVision plate reader (PerkinElmer) was used to detect the dual beta-Lac output composed of fluorescence at 460nm for beta-Lac expression and FRET at 535nm for cell viability. The % signal at 535 nm was scaled to a full range of DMSO and zero and then normalized using the maximum response observed in the screen as 100% activity. The % signal at 460nm was normalized to the average readings of potassium clavulanate (a positive control) - treated cells relative to DMSO-treated cells (0% Activity). The concentration-effect curves were then classified based on curve quality (r2), response magnitude and degree of measured activity.
Potency means the concentration at half of the fitted maximal effect.

Row | SMILES | Potency
1 | O=C(O)[C@H]1C[C@@H](CP(=O)(O)O)CCN1 | inactive
2 | CC(O)C1CCC2C3CCC4CC(O)CCC4(C)C3CCC12C (stereo not given) | inactive
3 | CC(=O)NC[C@@H]1CN(c2ccc(N3CCOCC3)c(F)c2)C(=O)O1 | inactive
4 | CN1[C@H]2CC(OC(=O)[C@H](CO)c3ccccc3)C[C@H]1[C@H]1O[C@H]12 (stereo not given in full) | inactive
5 | C[C@@H](O)[C@@H]1C(=O)N2C(C(=O)O)=C([C@H]3CCCO3)S[C@H]12 | inactive
6 | CC(=O)N[C@H]1[C@H](O[C@@H]2c3ccc(c(Cl)c3)Oc3cc4cc(c3O[C@@H]3O[C@H](CO)[C@@H](O)[C@H](O)C3C)Oc3ccc(cc3Cl)C[C@H]3NC(=O)[C@@H](N)c5ccc(O)c(c5)Oc5cc(O)cc(c5)[C@H](NC3=O)C(=O)N[C@H]4C(=O)N[C@H]3C(=O)N[C@@H]2C(=O)N[C@@H](C(=O)O)c2cc(O)cc(O[C@H]4O[C@H](CO)[C@@H](O)C(O)[C@@H]4O)c2-c2cc3ccc2O)O[C@H](CO)[C@@H](O)[C@@H]1O (stereo not given in full) | inactive
7 | CC[C@@]1(O)C[C@H](O[C@H]2C[C@@H](N(C)C)[C@@H](O[C@H]3C[C@@H](O)[C@@H](O[C@H]4CCC(=O)[C@@H](C)O4)[C@@H](C)O3)[C@@H](C)O2)c2c(cc3c(c2O)C(=O)c2c(O)cccc2C3=O)[C@H]1C(=O)OC | 0.199 µM (active)
8 | C/C=C1/NN(CCCN2CCN(c3cccc(Cl)c3)CC2)C(=O)N1CCOc1ccccc1 | inactive
9 | CC1CN(c2c(F)c(N)c3c(=O)c(C(=O)O)cn(C4CC4)c3c2F)CC(C)N1 (stereo not given) | inactive
10 | CC1=C(/C=C/C(C)=C\C=C\C(C)=C\C=C\C=C(C)\C=C\C=C(C)\C=C\C2=C(C)C[C@@H](O)CC2(C)C)C(C)(C)C[C@H](O)C1 | inactive
11 | CC1OC(OC2C(O)CC(OC3C(O)CC(OC4CCC5(C)C(CCC6C5CCC5(C)C(C7=CC(=O)OC7)CCC65O)C4)OC3C)OC2C)CC(O)C1O (stereo not given) | inactive
12 | C=C1CC2C3C=C(C)C4=CC(=O)CCC4(C)C3CCC2(C)[C@@]1(OC(C)=O)C(C)=O (stereo not given in full) | inactive
13 | CC(C)(C)C(=O)OCC(=O)C1CCC2C3CCC4=CC(=O)CCC4(C)C3CCC12C (stereo not given) | inactive
14 | Cc1onc(-c2c(F)cccc2Cl)c1C(=O)NC1C(=O)N2C1SC(C)(C)C2C(=O)O (stereo not given) | inactive
15 | CC(=O)C1(O)Cc2c(O)c3c(c(O)c2C(OC2CC(N)C(O)C(C)O2)C1)C(=O)c1c(O)cccc1C3=O (stereo not given) | 0.0999 µM (active)
16 | CC1(C)O[C@@H]2C[C@H]3[C@@H]4CCC5=CC(=O)C=C[C@]5(C)[C@H]4C(O)C[C@]3(C)[C@]2(C(=O)CO)O1 (stereo not given in full) | inactive
17 | O=[N+]([O-])O[C@H]1CO[C@H]2[C@@H]1OC[C@H]2O | inactive
18 | Cc1cc2nc3c(=O)[nH]c(=O)nc-3n(CC(O)C(O)C(O)COP(=O)(O)O)c2cc1C (stereo not given) | inactive
19 | CNC1C(O)C(OC2C(NC(=O)C(O)CN)CC(N)C(OC3OC(CN)C(O)C(O)C3O)C2O)OCC1(C)O (stereo not given) | inactive
20 | C[C@]12CCC(=O)C=C1[C@@H]1C[C@H]1[C@H]1[C@@H]3[C@@H]4C[C@H]4[C@@]4(CCC(=O)O4)[C@@]3(C)CC[C@@H]12 | inactive

Row | SMILES | Potency
21 | O=C1C(I)=CC(=C(c2cc(I)c(O)c(I)c2)c2ccccc2C(=O)O)C=C1I | inactive
22 | Cc1cn([C@H]2CC(F)[C@@H](CO)O2)c(=O)[nH]c1=O (stereo not given in full) | inactive
23 | C[C@H](CN1c2ccccc2Sc2cccnc21)N(C)C | inactive
24 | C[C@@H]1CCN(C(=O)[C@H](CCCNC(=N)N)NS(=O)(=O)c2cccc3c2NC[C@H](C)C3)[C@@H](C(=O)O)C1 | inactive
25 | O=c1ccn(C2OC(COP(=O)(O)OC3C(CO)OC(n4ccc(=O)[nH]c4=O)C3O)C(O)C2O)c(=O)[nH]1 (stereo not given) | inactive
26 | CC(=O)OCC(=O)[C@@]1(O)CCC2C3C[C@H](C)C4=CC(=O)C=CC4(C)C3C(O)CC21C (stereo not given in full) | inactive
27 | NC(=O)c1ncn(C2OC(CO)C(O)C2O)c1N (stereo not given) | inactive
28 | CCC(C(=O)O)C1OC(C(C)C(O)C(C)C(=O)C(CC)C2OC3(C=CC(O)C4(CCC(C)(C5CCC(O)(CC)C(C)O5)O4)O3)C(C)CC2C)C(C)CC1C (stereo not given) | 6.3 µM (active)
29 | C[n+]1c2cc(N)ccc2cc2ccc(N)cc21 | inactive
30 | O=C(O)CC(O)CC(O)/C=C/c1c(C2CC2)nc2ccccc2c1-c1ccc(F)cc1 (stereo not given) | inactive
31 | C=C1[C@@H]2CC[C@H](C2)C1(C)C | inactive
32 | COc1ccc(S(=O)(=O)N2c3ccc(Cl)cc3[C@](O)(c3ccccc3Cl)[C@@H]2C(=O)N2CCC[C@H]2C(N)=O)cc1OC | inactive
33 | C#C[C@@]1(O)CC[C@@H]2[C@H]3CCC4=C/C(=N\O)CC[C@H]4[C@@H]3CC[C@]21CC | inactive
34 | CO[C@H]1OC2O[C@@]3(C)CC[C@H]4[C@H](C)CC[C@@H]([C@H]1C)[C@@]24OO3 (stereo not given in full) | inactive
35 | NC(C(=O)O)c1ccc(O)cc1 (stereo not given) | inactive
36 | COC(=O)C1C2CC3c4[nH]c5cc(OC)ccc5c4CCN3CC2CC(OC)C1OC (stereo not given) | inactive
37 | CO/N=C(/C(=O)N[C@@H]1C(=O)N2C(C(=O)O)=C(CSc3cnns3)CS[C@H]12)c1csc(N)n1 | inactive
38 | CN1[C@@H]2CC[C@@H]1CC(OC(=O)[C@H](CO)c1ccccc1)C2 (stereo not given in full) | inactive
39 | CC1(C)SC2C(NC(=O)C(C(=O)O)c3ccccc3)C(=O)N2C1C(=O)O (stereo not given) | inactive
40 | O=C(O)C(O)c1ccccc1 (stereo not given) | inactive

Reference: PubChem BioAssay (NCATS)
